From the supplement of paper PMC8699584 come the findings set out here.

Where “and” joins values, the source holds several entries; their conditions need not be identical. Equal entries are not always repeated. Structures can show the parent of a compound that is named as a salt. ± gives the standard deviation of the averaged measurements.

As a reminder, the cell viability is a read-out of living cells in per cent, often relative to untreated cells.

In the experiment the test system is Molm13. Description: cell viability relative to DMSO control (bortezomib = 0%); higher = less growth inhibition. As to conditions: 10 nM; 72 h. The essentials: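 Cell viability was assessed by CellTiter-Glo luminescence. Acute myeloid leukemia cells were seeded at 1000 cells per well in 50 µL on a 384-well library of 679 compounds at a single 10 nM dose for 72 h. Per-plate linear regression set DMSO-treated cells at 100% and positive-control-treated cells at 0%.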
As to `O=S(=O)(c1cccc2cnccc12)N1CCCNCC1` [Fasudil], the cell viability turned out to be 109 ± 12%.
In the case of `CS(=O)(=O)c1ccc(-c2cnc(N)c(C(=O)Nc3ccccc3)n2)cc1`, the cell viability was found to be 83.9 ± 3.9%.
As for `Oc1c2ccccc2c2c3c(cccc13)N=N2`, the figure is 114% and 102%; as for `N#CC(=Cc1cc(Cl)cc(Cl)c1)c1cccnc1`, 116 ± 8.1%; as for `COc1cc2ncnc(Oc3ccc(CC(=O)Nc4cnn(C(C)C)c4)cc3)c2cc1OC`, 24.8 ± 4.2%.
`c1cc(-c2cnn3cc(-c4ccc(OCCN5CCCCC5)cc4)cnc23)ccn1` [Dorsomorphin dihydrochloride]: the cell viability was 58.3 ± 6.7%.
For `C#Cc1cccc(Nc2ncnc3cc4c(cc23)OCCOCCOCCO4)c1` [Icotinib], the cell viability was determined as 93.2 ± 10%.
As for `FC(F)c1nc2ccccc2n1-c1nc(N2CCOCC2)nc(N2CCOCC2)n1`, the figure is 117 ± 11%; as for `Fc1ccc2[nH]ccc2c1-c1nc(N2CCOCC2)c2sc(CN3CCN(CC4CC4)CC3)cc2n1`, 111 ± 13%.
Then `O=c1cc(N2CCOCC2)oc2c(-c3ccccc3)cccc12`, with 107 ± 28%; and `NC(=O)c1ccc(N(C(N)=O)c2c(F)cccc2F)nc1-c1ccc(F)cc1F`, with 93.7 ± 5.1%.
Then `COc1cc(OC)c(/C=C/S(=O)(=O)Cc2ccc(OC)c(NCC(=O)O)c2)c(OC)c1`, with 99.3 ± 23%; and `COc1ccc(S(=O)(=O)N(CCO)c2ccccc2CN(C)C/C=C/c2ccc(Cl)cc2)cc1` [KN-93 Phosphate], with 99.1 ± 2.2%; and `Nc1nc(O)c2ncn(CCC(CO)CO)c2n1` [Penciclovir], with 111 ± 8%.
For `C#Cc1cccc(Nc2ncnc3cc(OCCOC)c(OCCOC)cc23)c1` [Erlotinib hydrochloride], the cell viability stood at 108 ± 9.8%.
With `O=C1Nc2cc(Br)ccc2/C1=C1/Nc2ccccc2/C1=N\O`, the cell viability turned out to be 109 ± 2.3%.
Then `CN1CCN(Cc2ccc(-c3cnc4[nH]cc(-c5ccc6[nH]ccc6c5)c4c3)cc2)CC1`, with 109 ± 33%; and `CC(C)(C)NS(=O)(=O)c1cncc(-c2cc(F)c3nc(N)nn3c2)c1`, with 95.9 ± 22%; and `Cc1c(F)cc(C(=O)NC2CC2)cc1-c1ccc(C(=O)NCC(C)(C)C)cn1`, with 92.1 ± 8%.
As for `O=C(NCCCNc1nc(Nc2cccc(NC(=O)N3CCCC3)c2)ncc1I)c1cccs1`, the figure is 95.7 ± 9.5%; as for `O=C(NOCC1CC1)c1ccc(F)c(F)c1Nc1ccc(I)cc1Cl`, 105 ± 1.4%; as for `Cc1ccc(S(=O)(=O)/C=C/C#N)cc1`, 87.5 ± 24%.
As for `NC(=O)c1ccc2nc(-c3ccc(Oc4ccc(Cl)cc4)cc3)[nH]c2c1`, the cell viability is 100 ± 13%.
Then `Cc1c(NC(=O)OC[C@@H]2COCCN2)cn2ncnc(Nc3ccc4c(cnn4Cc4cccc(F)c4)c3)c12`, with 105 ± 8%; and `CN1CCN(c2nc(C3=C(c4c[nH]c5ccccc45)C(=O)NC3=O)c3ccccc3n2)CC1` [Sotrastaurin], with 99 ± 21%.
For `CO[C@@H]1[C@H](N(C)C(=O)c2ccccc2)C[C@H]2O[C@]1(C)n1c3ccccc3c3c4c(c5c6ccccc6n2c5c31)C(=O)NC4`, the cell viability was 76.2 ± 3%.
As for `O.O.O.O.O=C([O-])CC(O)(CC(=O)[O-])C(=O)[O-].[Li+].[Li+].[Li+]` [Lithium citrate tribasic tetrahydrate], the cell viability is 109 ± 1.3%.
